The target in experiment [1] is human Retinoic Acid Receptor gamma (RARg), RARG (gene 5916) (UniProt P13631). Briefly: ATG_RARg_TRANS: Attagene TRANS-FACTORIAL HepG2 Assay for human Retinoic Acid Receptor gamma (RARg) (AID 2283009; active means hit-call score of the fitted dose curve at least 0.9, where 1 is the maximum). The method in brief:
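HepG2, RARg-GAL4 TRANS system, 24 h exposure; reporter mRNA by RT-PCR + CE fluorescence; increase over DMSO.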

Experiment [2] deals with human RAR-related Orphan Receptor gamma (RORg), RORC (gene 6097) (UniProt P51449). Briefly: ATG_RORg_TRANS: Attagene TRANS-FACTORIAL HepG2 Assay for human RAR-related Orphan Receptor gamma (RORg) (AID 2283011; active means hit-call score of the fitted dose curve at least 0.9, where 1 is the maximum). The method in brief: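 Readout: reporter transcript induction (RT-PCR, fluorescent primer extension, capillary electrophoresis) after 24 h compound exposure of transiently transfected HepG2 cells carrying a RORg-Gal4 chimera and GAL4-UAS reporters; DMSO served as baseline, with increasing signal fitted.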
human RAR-related Orphan Receptor gamma (RORg), RORC (gene 6097), sequence (P51449 whole entry, looked up, the tested form may be a part): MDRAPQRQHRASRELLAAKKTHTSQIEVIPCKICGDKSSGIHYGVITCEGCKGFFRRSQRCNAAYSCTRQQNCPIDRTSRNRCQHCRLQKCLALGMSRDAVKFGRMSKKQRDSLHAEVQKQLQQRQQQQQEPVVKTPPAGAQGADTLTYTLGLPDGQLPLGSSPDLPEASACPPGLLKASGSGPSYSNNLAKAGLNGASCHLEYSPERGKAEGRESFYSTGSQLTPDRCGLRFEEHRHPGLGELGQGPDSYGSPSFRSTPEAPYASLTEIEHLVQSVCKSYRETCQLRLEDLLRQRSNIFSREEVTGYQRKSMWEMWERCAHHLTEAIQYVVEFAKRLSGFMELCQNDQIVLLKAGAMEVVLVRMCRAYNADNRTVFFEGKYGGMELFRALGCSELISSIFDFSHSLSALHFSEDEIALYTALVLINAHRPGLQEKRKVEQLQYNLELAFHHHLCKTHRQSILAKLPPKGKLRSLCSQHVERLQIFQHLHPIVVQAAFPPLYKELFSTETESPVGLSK

Experiment [3] concerns the target Retinoic acid receptor RXR-alpha (Homo sapiens) (UniProt P19793). Briefly: ATG_RXRa_TRANS: Attagene TRANS-FACTORIAL HepG2 Assay for human Retinoid X Receptor alpha (RXRa) (AID 2283012; active means hit-call score of the fitted dose curve at least 0.9, where 1 is the maximum). Put shortly:
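Cells (HepG2) carried transiently transfected GAL4-responsive reporter units. Following a 24 h chemical incubation, reporter mRNA induction was read via RT-PCR fragment analysis; DMSO served as negative control and baseline.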

Experiment [4] concerns the target human Retinoid X Receptor beta (RXRb), RXRB (gene 6257) (UniProt P28702). Briefly: ATG_RXRb_TRANS: Attagene TRANS-FACTORIAL HepG2 Assay for human Retinoid X Receptor beta (RXRb) (AID 2283013; active means hit-call score of the fitted dose curve at least 0.9, where 1 is the maximum). Put shortly:
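Multiplexed TRANS reporter assay in HepG2; 24 h dosing; reporter mRNA by RT-PCR/CE fluorescence; gain-of-signal relative to DMSO.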

For experiment [5], the target named is human Thyroid Receptor alpha (THRa1), THRA (gene 7067) (UniProt P10827). Briefly: ATG_THRa1_TRANS: Attagene TRANS-FACTORIAL HepG2 Assay for human Thyroid Receptor alpha (THRa1) (AID 2283014; active means hit-call score of the fitted dose curve at least 0.9, where 1 is the maximum). The method in brief: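 HepG2 cells transiently transfected with multiplexed GAL4-UAS reporter units for exogenous chimeric THRa1-Gal4; reporter mRNA measured 24 h after dosing by RT-PCR, 6-FAM labelling, HpaI digestion and capillary electrophoresis. Gain-of-signal fitted versus DMSO baseline.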
human Thyroid Receptor alpha (THRa1), THRA (gene 7067), sequence (P10827 whole entry, looked up, the tested form may be a part): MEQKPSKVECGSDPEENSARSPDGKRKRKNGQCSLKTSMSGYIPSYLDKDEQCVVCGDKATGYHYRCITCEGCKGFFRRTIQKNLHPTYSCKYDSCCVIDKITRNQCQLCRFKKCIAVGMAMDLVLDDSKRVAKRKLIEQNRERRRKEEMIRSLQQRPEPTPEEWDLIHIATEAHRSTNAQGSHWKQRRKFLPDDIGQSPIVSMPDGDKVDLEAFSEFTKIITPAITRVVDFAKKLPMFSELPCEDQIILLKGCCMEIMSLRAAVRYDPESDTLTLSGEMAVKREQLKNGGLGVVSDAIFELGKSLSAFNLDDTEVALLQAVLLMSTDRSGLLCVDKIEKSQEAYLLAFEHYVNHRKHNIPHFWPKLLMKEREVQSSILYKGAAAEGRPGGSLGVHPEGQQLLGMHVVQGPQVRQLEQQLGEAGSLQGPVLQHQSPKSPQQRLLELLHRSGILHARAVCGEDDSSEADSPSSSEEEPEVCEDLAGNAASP

Read-out in experiment [6]: E-selectin (Homo sapiens) (UniProt P16581)
The experiment in a line: BSK_3C_Eselectin: BioMAP Diversity Plus: 3C Assay for Eselectin Biomarker Activity (AID 2283015).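 On outcome: cell surface E-selectin protein quantified by ELISA 24 h after dosing.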 To be noted: primary human endothelial cells (HUVEC); actives raise or lower the signal. The method in brief: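 Primary human umbilical vein endothelial cells (3C system) were dosed with chemical and cell-surface E-selectin measured by ELISA 24 h later. Bidirectional curve fitting used DMSO as negative control and baseline.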

Read-out in experiment [7]: Interleukin-1 alpha (IL1a), IL1A (gene 3552)
Briefly: BSK_BE3C_IL1a: BioMAP Diversity Plus: BE3C Assay for Interleukin-1 alpha (IL1a) Biomarker Activity (AID 2283016). As to conditions: primary human bronchial epithelial cells; actives raise or lower the signal. Put shortly:
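Cultures of primary human bronchial epithelial cells receive test chemical. After 24 h, IL-1a is quantified by ELISA, while parallel wells are fixed in TCA and SRB-stained for total protein. Changes in either direction are fitted relative to DMSO.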

Read-out in experiment [8]: Monocyte Chemoattractant Protein-1 (MCP1), CCL2 (gene 6347)
The experiment in a line: BSK_3C_MCP1: BioMAP Diversity Plus: 3C Assay for Monocyte Chemoattractant Protein-1 (MCP1) Biomarker Activity (AID 2283017). As to conditions: primary human endothelial cells (HUVEC); actives raise or lower the signal. Put shortly: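 Primary human umbilical vein endothelial cells (3C system) were exposed to test chemical for 24 h, after which MCP-1 was quantified by ELISA. Activity was fitted bidirectionally against DMSO as negative control and baseline.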

Read-out in experiment [9]: Human Leukocyte Antigen - DR isotype (HLADR), HLA-DRA (gene 3122)
The experiment in a line: BSK_3C_HLADR: BioMAP Diversity Plus: 3C Assay for Human Leukocyte Antigen - DR isotype (HLADR) Biomarker Activity (AID 2283019). To be noted: primary human endothelial cells (HUVEC); actives raise or lower the signal. Put shortly: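 Primary human umbilical vein endothelial cells (3C system) were dosed with compound and cell-surface HLA-DR was quantified by ELISA at 24 h. Activity was fitted bidirectionally against DMSO as negative control and baseline.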

Read-out in experiment [10]: Interleukin-8 (IL8), CXCL8 (gene 3576)
Briefly: BSK_3C_IL8: BioMAP Diversity Plus: 3C Assay for Interleukin-8 (IL8) Biomarker Activity (AID 2283020). As to conditions: primary human endothelial cells (HUVEC); actives raise or lower the signal. Put shortly:
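Human vascular endothelial cells (umbilical vein) in the 3C system; IL-8 level detected by ELISA at 24 h post-dose, with DMSO as baseline.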

Read-out in experiment [11]: Monokine induced gamma interferon (MIG), CXCL9 (gene 4283)
The experiment in a line: BSK_3C_MIG: BioMAP Diversity Plus: 3C Assay for Monokine induced gamma interferon (MIG) Biomarker Activity (AID 2283021).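 On AC50: MIG protein level measured by immunoassay in the treated endothelial cultures.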 To be noted: primary human endothelial cells (HUVEC); actives raise or lower the signal. Put shortly:
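After 24 h of treatment, human umbilical vein endothelial cultures (3C system) had their MIG biomarker level determined by ELISA, with DMSO serving as negative control.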

Experiment [12] deals with human Vitamin D Receptor (VDR), VDR (gene 7421) (UniProt P11473). Briefly: ATG_VDR_TRANS: Attagene TRANS-FACTORIAL HepG2 Assay for human Vitamin D Receptor (VDR) (AID 2283022; active means hit-call score of the fitted dose curve at least 0.9, where 1 is the maximum). Put shortly: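 HepG2 cells were transiently transfected with multiple GAL4-UAS reporter units, so signal reflects exogenous chimeric receptor-Gal4 activity. After 24 h compound exposure, reporter mRNA was measured by RT-PCR, fluorescent labelling and capillary electrophoresis, fitted for gain of signal versus DMSO.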
human Vitamin D Receptor (VDR), VDR (gene 7421), sequence (P11473 whole entry, looked up, the tested form may be a part): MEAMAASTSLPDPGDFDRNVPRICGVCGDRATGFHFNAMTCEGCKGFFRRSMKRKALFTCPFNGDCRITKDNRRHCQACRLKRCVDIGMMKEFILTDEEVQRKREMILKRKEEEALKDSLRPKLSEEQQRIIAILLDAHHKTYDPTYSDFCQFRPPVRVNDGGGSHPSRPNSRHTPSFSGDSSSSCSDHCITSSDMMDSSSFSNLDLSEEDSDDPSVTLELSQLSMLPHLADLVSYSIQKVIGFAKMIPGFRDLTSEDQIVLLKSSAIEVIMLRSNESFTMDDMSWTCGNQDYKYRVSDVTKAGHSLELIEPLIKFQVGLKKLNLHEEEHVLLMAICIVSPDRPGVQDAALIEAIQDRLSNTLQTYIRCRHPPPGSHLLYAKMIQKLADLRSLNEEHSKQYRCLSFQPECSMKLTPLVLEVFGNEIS

Experiment [13] in a line: BSK_3C_SRB: Viability Assessment in the BioMAP Diversity Plus: 3C Assay (AID 2283023).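 Further: fitted both ways against DMSO so a hit may be signal rise or drop.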 To be noted: primary human endothelial cells (HUVEC). Put shortly:
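Primary human umbilical vein endothelial cells in the 3C system were read 24 h after compound dosing. Total protein was stained with 0.1% sulforhodamine B after 10% TCA fixation and read at 560 nm, with bidirectional fitting against DMSO as baseline.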

Read-out in experiment [14]: Matrix Metallopeptidase 1 (MMP1), MMP1 (gene 4312)
The experiment in a line: BSK_BE3C_MMP1: BioMAP Diversity Plus: BE3C Assay for Matrix Metallopeptidase 1 (MMP1) Biomarker Activity (AID 2283024). As to conditions: primary human bronchial epithelial cells; actives raise or lower the signal. Put shortly:
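Dose cells, wait 24 h, run MMP1 ELISA; cells are human bronchial epithelial primaries. Both increases and decreases relative to DMSO counted.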

A short description of experiment [15]: BSK_3C_Vis: BioMAP Diversity Plus: 3C Assay for Morphology Visualization (AID 2283025).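 Further: fitted both ways so gain or loss versus DMSO counts.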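 On AC50: light microscopy image of cell morphology used as background control.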 To be noted: primary human endothelial cells (HUVEC). The method in brief:
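Endothelial cells from human umbilical vein were treated with test chemicals for 24 h and inspected by light microscopy for changes in cell conformation.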

Read-out in experiment [16]: Pselectin, SELP (gene 6403)
The experiment in a line: BSK_4H_Pselectin: BioMAP Diversity Plus: 4H Assay for Pselectin Biomarker Activity (AID 2283026). As to conditions: primary human endothelial cells (HUVEC); actives raise or lower the signal. The method in brief: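 Human vascular endothelium from umbilical vein; P-selectin measured by ELISA at 24 h post-dose, with cytotoxicity checked by sulforhodamine B total-protein staining in parallel cultures (0.1% SRB after 10% TCA fixation, read at 560 nm).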

Experiment [17] is described as follows: BSK_4H_SRB: Viability Assessment in the BioMAP Diversity Plus: 4H Assay (AID 2283027).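 Further: cells exposed to compound for 24 h before staining.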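 On AC50: curves fitted both ways versus DMSO so AC50 may be loss or gain.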 To be noted: primary human endothelial cells (HUVEC). The method in brief: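 Absorbance at 560 nm of SRB-stained total protein served as the viability read-out in confluent primary human umbilical vein endothelium 24 h after chemical treatment. Curves were fitted bidirectionally against DMSO as negative control.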

The nature of experiment [18]: BSK_BE3C_SRB: Viability Assessment in the BioMAP Diversity Plus: BE3C Assay (AID 2283028).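 On AC50: fitted both ways so AC50 may mark signal gain or loss versus DMSO.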 To be noted: primary human bronchial epithelial cells. Put shortly:
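Human primary bronchial epithelial cells were exposed to test chemicals for 24 h. Total protein in parallel cultures was then measured by staining with 0.1% sulforhodamine B after 10% TCA fixation, with absorbance read at 560 nm. Activity was fitted bidirectionally against DMSO.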

Read-out in experiment [19]: Thrombomodulin, THBD (gene 7056)
The experiment in a line: BSK_3C_Thrombomodulin: BioMAP Diversity Plus: 3C Assay for Thrombomodulin Biomarker Activity (AID 2283029). To be noted: primary human endothelial cells (HUVEC); actives raise or lower the signal. Put shortly: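 Thrombomodulin ELISA, human primary HUVEC, 24 h post-dose; data fitted in both directions relative to DMSO.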

Read-out in experiment [20]: Monocyte Chemoattractant Protein-1 (MCP1), CCL2 (gene 6347)
The experiment in a line: BSK_4H_MCP1: BioMAP Diversity Plus: 4H Assay for Monocyte Chemoattractant Protein-1 (MCP1) Biomarker Activity (AID 2283018). To be noted: primary human endothelial cells (HUVEC); actives raise or lower the signal. Put shortly:
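Readout: MCP-1 ELISA on compound-treated HUVEC, sampled 24 h post-dosing. Baseline and negative control DMSO; bidirectional fit. Overt toxicity checked alongside by sulforhodamine B protein staining at time of biomarker measurement.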

These results are taken from PubChem BioAssay (EPA / NIEHS).

SMILES strings stand for the structures. “And” between values parts separate entries of the source, which are not always exact repeats. Equal entries are not always repeated. Inconclusive results are not listed. Some compounds were tested as several samples or in several runs, with calls that do not always agree. The source made the active and inactive calls. How the source made its calls, unless noted: active means hit-call score of the fitted dose curve at least 0.9, where 1 is the maximum; inactive means score below 0.9.

E-selectin (Homo sapiens), sequence (P16581 whole entry, looked up): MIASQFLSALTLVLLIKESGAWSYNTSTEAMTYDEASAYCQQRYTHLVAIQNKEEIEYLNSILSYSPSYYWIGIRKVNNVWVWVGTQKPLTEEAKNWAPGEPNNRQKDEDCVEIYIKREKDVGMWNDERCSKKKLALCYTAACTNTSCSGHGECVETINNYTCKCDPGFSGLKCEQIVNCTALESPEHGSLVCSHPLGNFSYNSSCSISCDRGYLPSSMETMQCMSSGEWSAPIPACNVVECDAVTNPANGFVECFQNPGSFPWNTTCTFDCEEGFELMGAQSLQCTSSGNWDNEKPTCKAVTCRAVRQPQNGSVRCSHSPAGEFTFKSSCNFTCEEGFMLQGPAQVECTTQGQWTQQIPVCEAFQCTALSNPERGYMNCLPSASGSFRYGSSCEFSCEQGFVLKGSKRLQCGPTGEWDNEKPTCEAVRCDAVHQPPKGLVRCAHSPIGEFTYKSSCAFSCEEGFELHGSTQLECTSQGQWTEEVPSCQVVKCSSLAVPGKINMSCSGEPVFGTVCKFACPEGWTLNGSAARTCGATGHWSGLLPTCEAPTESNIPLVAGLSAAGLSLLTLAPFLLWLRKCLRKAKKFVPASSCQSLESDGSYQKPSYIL
human Retinoic Acid Receptor gamma (RARg), RARG (gene 5916), sequence (P13631 whole entry, looked up, the tested form may be a part): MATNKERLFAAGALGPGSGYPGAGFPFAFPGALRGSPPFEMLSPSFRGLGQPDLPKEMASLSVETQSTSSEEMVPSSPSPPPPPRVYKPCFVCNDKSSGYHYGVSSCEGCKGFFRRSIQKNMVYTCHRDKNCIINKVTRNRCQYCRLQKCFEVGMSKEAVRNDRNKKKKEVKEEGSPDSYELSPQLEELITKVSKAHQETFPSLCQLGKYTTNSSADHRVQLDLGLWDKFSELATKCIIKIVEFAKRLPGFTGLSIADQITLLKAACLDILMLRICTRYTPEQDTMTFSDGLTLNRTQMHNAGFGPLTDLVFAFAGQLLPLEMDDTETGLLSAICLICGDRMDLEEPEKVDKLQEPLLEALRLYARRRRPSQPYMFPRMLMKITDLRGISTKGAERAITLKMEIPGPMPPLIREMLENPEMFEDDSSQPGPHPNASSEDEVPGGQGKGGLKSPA
Retinoic acid receptor RXR-alpha (Homo sapiens), sequence (P19793 whole entry, looked up, the tested form may be a part): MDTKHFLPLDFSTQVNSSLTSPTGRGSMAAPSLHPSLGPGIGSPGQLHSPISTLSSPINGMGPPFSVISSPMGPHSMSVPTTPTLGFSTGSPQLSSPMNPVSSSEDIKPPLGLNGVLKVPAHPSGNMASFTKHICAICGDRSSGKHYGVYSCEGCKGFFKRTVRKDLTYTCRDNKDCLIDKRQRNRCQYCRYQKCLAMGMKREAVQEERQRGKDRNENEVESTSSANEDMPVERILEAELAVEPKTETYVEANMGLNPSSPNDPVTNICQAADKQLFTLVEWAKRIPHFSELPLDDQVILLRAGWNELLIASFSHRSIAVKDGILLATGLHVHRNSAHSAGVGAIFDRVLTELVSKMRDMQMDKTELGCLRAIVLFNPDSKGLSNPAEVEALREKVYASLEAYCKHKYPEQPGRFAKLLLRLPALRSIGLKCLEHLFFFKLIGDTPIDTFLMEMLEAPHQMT
human Retinoid X Receptor beta (RXRb), RXRB (gene 6257), sequence (P28702 whole entry, looked up): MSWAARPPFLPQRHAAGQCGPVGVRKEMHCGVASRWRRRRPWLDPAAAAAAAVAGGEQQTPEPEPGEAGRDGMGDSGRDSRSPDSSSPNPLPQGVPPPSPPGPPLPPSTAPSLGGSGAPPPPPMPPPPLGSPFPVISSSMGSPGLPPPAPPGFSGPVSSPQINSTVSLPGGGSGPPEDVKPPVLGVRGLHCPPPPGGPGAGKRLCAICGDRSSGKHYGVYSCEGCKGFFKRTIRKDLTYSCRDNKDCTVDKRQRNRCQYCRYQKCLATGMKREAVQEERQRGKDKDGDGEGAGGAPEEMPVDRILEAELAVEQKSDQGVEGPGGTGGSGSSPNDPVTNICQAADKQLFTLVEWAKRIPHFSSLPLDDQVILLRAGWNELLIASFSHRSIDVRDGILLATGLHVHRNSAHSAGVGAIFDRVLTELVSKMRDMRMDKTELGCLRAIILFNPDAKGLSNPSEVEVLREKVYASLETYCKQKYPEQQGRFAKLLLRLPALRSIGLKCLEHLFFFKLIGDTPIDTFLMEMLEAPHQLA

For `CCCN(CCC)c1c([N+](=O)[O-])cc(S(N)(=O)=O)cc1[N+](=O)[O-]`, the call in experiment [1], in experiment [2], in experiment [3], in experiment [4], in experiment [5] and in [12] was inactive. The outcome in [19] was inactive. Also, the AC50 (commonly the concentration at which the activity in the assay is half-maximal) in [6] was 37.1 µM (active) [middle of 4 runs]; in [7], 39.6 µM (active) [middle of 4 runs]; in experiment [8], 36 µM (active) [middle of 4 runs]; in experiment [9], 38.6 µM (active) [middle of 4 runs]; in [10] it was 34.2 µM (active) [middle of 4 runs]; in experiment [11], 39 µM (active) and 41.1 µM (active) and 35.7 µM (active). Moreover, the AC50 in experiment [12] was 61.2 µM (active); in [13], 31.3 µM (active) [middle of 4 runs]; in experiment [14], 36 µM (active) [middle of 4 runs]; in experiment [15], 41 µM (active) and 41.8 µM (active) and 16.3 µM (active); in experiment [16] it was 34.2 µM (active) [middle of 4 runs]; in experiment [17] it was 32.3 µM (active) [middle of 4 runs]. Besides, in experiment [18], the AC50 is 34.3 µM (active) [middle of 4 runs].

Regarding `CC(C)C1(C)N=C(c2nc3ccccc3cc2C(=O)O)NC1=O` (configuration not stated), the call in [1], in experiment [2], in experiment [3], in experiment [4], in experiment [5] and in experiment [6] was inactive. The result in experiment [7], in experiment [8], in [20], in experiment [9], in experiment [10] and in [11] was inactive. The result in experiment [13], in experiment [14], in [15], in experiment [16], in experiment [17] and in experiment [18] was inactive. In addition, the result in experiment [19] was inactive.

For `CC(C)Oc1cc(-n2nc(C(C)(C)C)oc2=O)c(Cl)cc1Cl`, the result in experiment [1], in experiment [2], in experiment [3], in experiment [5], in experiment [7] and in experiment [11] was inactive. In addition, the call in [12] was inactive. Also, the AC50 was 29.2 µM (active) in [6]; 30.7 µM (active) in [8]; 29.7 µM (active) in [9]; 29 µM (active) in experiment [10]; 28.8 µM (active) in experiment [13]; 7.66 µM (active) in experiment [14]. Besides, the AC50 in [15] is 13.2 µM (active); in experiment [16], 29.3 µM (active); in experiment [17], 30.3 µM (active); in [18] it was 20 µM (active); in experiment [19] it was 20 µM (active).
